Screening data: PubChem BioAssay, several laboratories
VLA-4 inh = inhibition in a human VLA-4 binding assay. P13612. VLA-4 expressing cells, ligand binding flow cytometry. inhibition, % (about 7 µM as worked out from the volumes in the protocol). 330,000 tested, 0.2% active. AID 2557; in the data active = inhibition above about 50%
ABCB6 inh 2 = blocks the human ABCB6 transporter | K562-ABCB6 porphyrin accumulation, flow cytometry, 1 h; active compounds read low | fluorescence ratio to DMSO, % at 10 µM | 360,000 tested, 0.19% active | AID 602162;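 active = fluorescence ratio to DMSO below 75%, the collection mean minus 3 SD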;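 note: signal is porphyrin accumulated inside mitochondria; lower ratio means ABCB6 inhibition with less porphyrin fluorescence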
Yeast superoxide = caloric restriction mimetics inhibiting age-related superoxide in yeast; 330,000 tested, 0.18% active; S. cerevisiae aged cells, superoxide DHE fluorescence; active compounds read low; superoxide response (% of plate mean), % at 10 µM; AID 2690;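 active = superoxide response under a set limit, about three screen SD below normal, cut at about 65% in these data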;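 note: yeast aged for seven days with compound at 30 °C before DHE staining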
Platelet DG rel = modulates dense granule release in human platelets | inhibition, %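 (compounds screened at 7.5 µM in platelet-rich plasma)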 | AID 1663 | 300,000 tested, 0.22% active | human platelet-rich plasma, SFLLRN dense granule ATP release, luminescence;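 active = mean replicate score, as percent of positive control, at or above 50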
SKN-1 block = C. elegans SKN-1 inhibition; 360,000 tested, 0.49% active; inhibition, % at 21.8 µM; AID 624304; C. elegans VP596 Pgst-4::GFP/RFP ratio, acrylamide-induced, 24 h;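 active = interference check ratio from 0.5 to 1.5 plus GFP to RFP signal ratio inhibition reaching or exceeding a fixed threshold, cut at about 30% in these data, passing the limit was not always enough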
Of the large screens only hits and unclear results are named; the others gave an inactive call. Compounds with a hit are over-represented: about 1.2% of the library has one in this group of screens.

O=C(O)CCN1C(=O)c2ccc(NC(=O)c3cccs3)cc2C1=O	none
N#Cc1cc(-c2ccccc2)nn1-c1ccccc1	SKN-1 block 35
COc1ccc(NC(=O)C2c3ccccc3OCC(=O)N2Cc2ccco2)cc1 (stereo unspecified)	none (no result: VLA-4 inh, Yeast superoxide, Platelet DG rel)
CC(=O)Nc1cccc(/C(C)=N/NC(=O)c2cccc(S(=O)(=O)N3CCCC3)c2)c1	ABCB6 inh 2 72 (no result: VLA-4 inh, Yeast superoxide, Platelet DG rel)
O=C(Nc1cccnc1)c1cc(-c2ccc(Cl)c(Cl)c2)on1	Platelet DG rel 55.0
Clc1c(-c2ccccc2)nnn1-c1ccccc1	SKN-1 block 36.0
CCC1CCCCN1CCN1C(=O)C2C(C(=O)Nc3ccc(OC)cc3)C3C=CC2(O3)C1C(=O)NC1CCCCC1 (stereo unspecified)	SKN-1 block 37
C=C1CCC[C@]2(C)C[C@H]3OC(=O)C(CNCCN(C)C)[C@H]3CC12 (stereo partly specified)	SKN-1 block 37
Cc1ccc2nc(-c3ccccn3)[nH]c2c1	Platelet DG rel 58
Cc1ccc([C@H]2C(C(=O)O)=C[C@@H](C(C)(C)C)N2S(=O)(=O)c2ccc(C)cc2)cc1	none (no result: Platelet DG rel)
COc1cccc(/C=N/Nc2ncnc(Cl)c2N)c1O	none
CC(=O)N1CCc2cc(S(=O)(=O)C(C)CC(=O)NCc3ccco3)ccc21 (stereo unspecified)	none (no result: VLA-4 inh, Yeast superoxide, Platelet DG rel)
O=C(c1cccc(NC2=NC3CS(=O)(=O)CC3S2)c1)N1CCN(c2ccc(F)cc2)CC1 (stereo unspecified)	none
O=C(NCc1nc2ccccc2[nH]1)C1=C[C@H](C2CCCCC2)C[C@H](OCc2ccc(CO)cc2)O1	SKN-1 block 39
CC(=O)Oc1ccc2c(c1)OC(c1ccccc1)CC21CC(C)(C)NC(=S)N1 (stereo unspecified)	none
CCOC(=O)C1CCN(C(=O)Cn2nc(C)n3c(cc4cc(F)ccc43)c2=O)CC1	Platelet DG rel 50
COc1ccc(/C=N/Nc2cc(OC)ncn2)cc1	Platelet DG rel 52
Cc1ccc([C@@]2(OC(=O)c3ccccc3)C(=O)N(C(=O)OC(C)(C)C)c3ccccc32)cc1	none (no result: VLA-4 inh, Yeast superoxide, Platelet DG rel)
COc1cccc(C2C(C(=O)NCc3ccccc3)=C(C)Nc3ncnn32)c1 (stereo unspecified)	none
Cc1ccc(-c2cc(C(=O)N/N=C/c3c(C)nn(-c4ccccc4)c3C)[nH]n2)cc1	SKN-1 block 47.2 (no result: VLA-4 inh, Yeast superoxide)
CCN(CC)C(CNC(=O)CSc1nnnn1-c1ccc(C)c(C)c1)c1ccco1 (stereo unspecified)	Yeast superoxide 64.3 (no result: Platelet DG rel)
Cc1ccc(-c2nc3cc(C)c(Br)c(C)n3c2Cc2ccsc2)cc1	none (no result: VLA-4 inh, Yeast superoxide, Platelet DG rel)
CSc1ccc(CN2CCC2(C)C(=O)Nc2cccc(NS(C)(=O)=O)c2)cc1 (stereo unspecified)	none (no result: VLA-4 inh, Yeast superoxide, Platelet DG rel)
c1ccc2nc(-c3ccc(-n4ccnc4)cc3)ccc2c1	SKN-1 block 66.3
CCCCCCCCN1C(=O)[C@H](CC(=O)N2CCSCC2)C[C@@]2(C(=O)OC)CCCCC=C12	none (no result: VLA-4 inh, Yeast superoxide, Platelet DG rel)
C=C1[C@@H](OC(C)=O)C=C[C@@]2(C)C=CC(=O)[C@@](C)(OC(C)=O)[C@@H]2[C@@H](OC(C)=O)[C@]2(O)[C@@H](C)C(=O)O[C@H]2[C@H]1Cl	none (no result: VLA-4 inh, Yeast superoxide, Platelet DG rel)
O=C(N[C@H]1CC[C@H](CCNC(=O)C2CC2)O[C@@H]1CO)c1ccccn1	none (no result: VLA-4 inh, ABCB6 inh 2, Yeast superoxide, Platelet DG rel)
CCCC[C@@H]1Cc2[nH][nH]c(=O)c2[C@H](c2ccc(C(C)C)cc2)O1	none (no result: VLA-4 inh, Yeast superoxide, Platelet DG rel)
COc1ccccc1C1C(C(=O)NCc2ccccc2)=C(C)Nc2ncnn21 (stereo unspecified)	SKN-1 block 47.2
COc1ccc(-c2cc(=O)oc3cc(OCC(=O)N(C)C)ccc23)cc1	SKN-1 block 37
COc1ccc(C(NC(=O)/C=C\c2ccco2)c2ccc(OC)c(OC)c2)cc1 (stereo unspecified)	ABCB6 inh 2 61
Cc1ccc(S(=O)(=O)N2CCN(c3nc(-c4cccs4)nc4ccccc34)CC2)cc1	none (no result: VLA-4 inh, Yeast superoxide, Platelet DG rel)
O=C(Nc1cccc2[nH]c([C@H]3C[C@H](O)[C@@H](CO)O3)nc12)NC(c1ccccc1)c1ccccc1	none (no result: VLA-4 inh, Yeast superoxide, Platelet DG rel)
CC(/C=N/Nc1ncc(C)c(=O)[nH]1)=C\c1ccccc1	SKN-1 block 41.4
Cc1nc2ccc(NC3=NCCCCC3)cc2s1	none
COc1ccc(/C=N/Nc2nncc3ccccc23)cc1	Platelet DG rel 68
CC1(C(=O)NCc2ccccc2)CN(S(C)(=O)=O)CC(=O)N1C1CC1 (stereo unspecified)	none (no result: VLA-4 inh, ABCB6 inh 2, Yeast superoxide, Platelet DG rel)
CCOC(=O)c1nc2sc3c(c2c(=O)[nH]1)CCCC3	Platelet DG rel 60
CC(C)(C)CN1C(=O)C(=O)NC[C@@H]1CC1CCCCC1	none (no result: VLA-4 inh, Yeast superoxide, Platelet DG rel)
COc1cc2c(cc1OC)-c1cc(Nc3cccc(C)c3)nc(=O)n1CC2	Platelet DG rel 86
O=C1CCCN2N=C(SCC(=O)N3CCCCC3)SC2=N1	none
COc1ccc(CNc2ncnc3cc(Cl)ccc23)cc1OC	none (no result: VLA-4 inh, Yeast superoxide)
Cc1ccc(S(=O)(=O)N2CC3C(=O)CC(c4ccccc4)N(S(=O)(=O)c4ccc(C)cc4)C3CC2c2cccc(Cl)c2)cc1 (stereo unspecified)	none (no result: VLA-4 inh, ABCB6 inh 2, Yeast superoxide, Platelet DG rel)
Cc1ccc(S(=O)(=O)NC(=O)Cn2nnc(-c3ccccc3)c2COc2ccc3ccccc3c2)cc1	none (no result: VLA-4 inh, Yeast superoxide, Platelet DG rel)
